The text below walks through data of the supplement of paper PMC6555819.

The assay deals with VDR:RXRa (NR concentration 270 nM, RXRa partner concentration 90 nM). Description: PBM binding z-score (relative to random genomic background probes); higher = stronger binding; sequences stand for … in GC…GCGATTGACAGCGTAGAATGAAGG
The method, then:
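Protein-binding microarray (Agilent 4x180K custom design, double-stranded 60-nt probes: 5' GC cap, 34-nt variable region, 24-nt constant primer region; full probe sequence given). Purified or IVT nuclear receptor:RXRα heterodimers (3:1 NR:RXRα, mostly 270:90 nM) or homodimers were incubated for 1 h in PBS with 2% milk and no ligand, then detected with Alexa488 antibodies. Fluorescence from o1-orientation probes (~5 replicates averaged) was converted to z-scores against 500 random hg19 background probes. Variable regions are seed direct-repeat (DR0–DR5) sites, all their single-nucleotide variants and half-site ablations.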
On to GCCCGGAGGACAAGGTCAGAGCTTTGTCCGTAGA, for which the PBM binding z-score came out at 1.11.

CCGAGTAGGTTATGGTGCATTCAGGCAACGGTGA gave a PBM binding z-score of 0.0938.

On to CCGACTGGGCCATAAGGTTACCATAAGCCAGCCC, for which the PBM binding z-score was found to be 0.0236.

The sequence ATCTCTAGGTAAGACCCAGTTCAGTGAAGAACGC showed a PBM binding z-score of 1.04.

TCATATAGTTAATACAGGTGAAAGTCGGCATCTA showed a PBM binding z-score of 1.26.

GCTATTAGTTGAAAGGGGAACCGAATGATTCTCG returned a PBM binding z-score of -0.142.

As to AGTCAATGTTCAGGACGAGGTAACGTAAAGCACG, the PBM binding z-score was determined as 0.00608.

The sequence CCGACTGGGGCAGAAAGCTTACCATACCATCCGG came in with a PBM binding z-score of -0.904.

Consider CTTGAAAGGTCGTGCTCAGGTGAGTATACCAAAC, for which the PBM binding z-score worked out at 3.55.

Sequence ACTATTAGTTGAGACGGGGGCAACCGATAGGTTG had a PBM binding z-score of 2.71.

ACTAGTTGGACAGCTGAGGTCACACACAATTCGG: the PBM binding z-score worked out at 3.85.

Sequence TCATATAGGTAAAGGTGAAAGCCGAACGATATGA returned a PBM binding z-score of 0.743.

In turn, ATATGTAGGTTATCGGTTCATTCAGTTTGCGCAT registered a PBM binding z-score of 3.97.

In turn, GATACAGGATCAGCTAGAGGCCAGAGTATGGAAA showed a PBM binding z-score of -0.569.

Turning to ATACCAAGGTGATCGTGAGGTCGTTAATACTAAC, the PBM binding z-score was 3.1.

ACTGGTTGGTCAGCTGAGGTCACACACAATTCGG displayed a PBM binding z-score of 4.57.

GCAGACAGGTGCAACGCAGGTAACTCAGGGTGGC registered a PBM binding z-score of -0.467.

In turn, GCTCGGAGGTCAAGGTCAGAGCTTTGTCCGTAGA returned a PBM binding z-score of 5.06.

Sequence CCTCGGAGCACAACAGGAGGTCAGAGCTGCCAGA showed a PBM binding z-score of 1.32.

CTACCAAGGTGAACAAGCTCGTTGATTACTATTC showed a PBM binding z-score of 0.121.

Sequence AGTCAAAGTTCATCTAGATAACGTAAGATATGCT displayed a PBM binding z-score of 4.66.

As for CCTACTGGGCCATCAGGCCATTGATATCAACGTT, the PBM binding z-score was -0.292.

CCTACTGAGCCATTCAGAGGTCATTGATCATATG returned a PBM binding z-score of 3.96.

Regarding GCTGATAGGTCAACTGATGGTCAGCTAAAGCTCG, the PBM binding z-score turned out to be 2.69.

With TCTCGGAGGACACGAAGGTCAGACCTTTCCAGAG, the PBM binding z-score was 2.45.

In turn, CCTTACGGGTCACTCCAGGTTATAGTATCGGAGT yielded a PBM binding z-score of 4.39.

The sequence CAAACTAGGTCAAGAGGCCAAAGTCCGCTTCCCG had a PBM binding z-score of 2.16.

With CCTAATGGGCCAAAAAGGTCATTGATGCCGATAA, the PBM binding z-score amounted to 5.11.

Sequence GTACCAAGGTGAATAGGTTGTTGATGAGTAGGCG showed a PBM binding z-score of 1.38.

With TCAGACAGGTGAAGGTAACTCTGGTACGCAGTCG, the PBM binding z-score stood at 0.577.

On to AATACAGGGTCACTAGGCCAGATTAGGTACGAAT, for which the PBM binding z-score was found to be 4.21.

Consider TGAATGAGGTTCAAGATCAGGGAACGTGGCGTCG, for which the PBM binding z-score amounted to 1.56.

With GATACAGGGTCAAGGGCAGAGTACGCGTATTGAT, the PBM binding z-score stood at 4.62.

With TCACGGAGGACACGAAGGTCAGAGCTTTCCAGAG, the PBM binding z-score was found to be 2.33.

The sequence GCTATTAGTCGAAAGGGCAACCGAATGATTCTCG displayed a PBM binding z-score of 0.247.

The sequence AGAACGAGGGCTATGAGTTGATAGCACGGGTGGC returned a PBM binding z-score of 0.114.

Take TAGCCGAGGTCATGCGGGCCAGTATAGTGTCGGC: the PBM binding z-score came out at 5.82.

Sequence AGTCAAAGTTCATCTAGGTAACGTATGATATGCT had a PBM binding z-score of 4.91.

The sequence CCTCGGAGGACAACAGGAGGGCAGAGCTGCCAGA showed a PBM binding z-score of -0.641.

Sequence CCTACTGGGCCCTTCAGAGGTCATTGATCATATG yielded a PBM binding z-score of 3.41.
